This is part of a sample that, as a whole, favours compounds with a hit. Of some 79,000 tested, about 15% had one in any assay. Values without a mark were called inactive. The source made the active and inactive calls. Cut-off read from the data, not from the text of the source: active = growth inhibition above about 70%; inactive = the rest. Where a SMILES comes first, the peptide text is derived from it. The star is where a group is joined. Cbz = O=C(OCc1ccccc1)*

The nature of test [1]: NCI Yeast Anticancer Drug Screen. Data for the rad50 strain (AID 155).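 Note: 0% = growth of vehicle-only cultures of the same strain.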 The note with it: S. cerevisiae rad50 strain growth inhibition; at 50.0 µM; active compounds read high. The essentials:
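A DNA repair-deficient yeast mutant serves as the test organism; compound-induced growth inhibition is calculated against vehicle-treated cells.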

The nature of test [2]: NCI Yeast Anticancer Drug Screen. Data for the mec2-1 strain (AID 157). The following applies: S. cerevisiae mec2-1 strain, at 50.0 µM, active compounds read high. The essentials: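 Growth inhibition is read against vehicle-treated controls after compound exposure of the mec2-1 yeast strain, which is defective in DNA damage repair or cell cycle control.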
Test [3] is described as follows: NCI Yeast Anticancer Drug Screen. Data for the sgs1 mgt1 strain (AID 161).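 Note: 0% = growth of cultures given vehicle only.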 The following applies: S. cerevisiae sgs1 mgt1 strain, at 50.0 µM, active compounds read high. The essentials: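 Growth of a repair-deficient yeast mutant was monitored after compound treatment and expressed as inhibition relative to vehicle-treated cultures.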
Test [4] in a line: NCI Yeast Anticancer Drug Screen. Data for the cln2 rad14 strain (AID 165).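 Note: 0% = growth equal to vehicle treated cultures.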 The note with it: S. cerevisiae cln2 rad14 strain, at 50.0 µM, active compounds read high. In short, it runs like this: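 Growth inhibition, relative to vehicle-treated controls, is the read-out. The test organism is a yeast strain with defined genetic alterations, cln2 rad14.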
A short description of test [5]: NCI Yeast Anticancer Drug Screen. Data for the bub3 strain (AID 167). The following applies: S. cerevisiae bub3 mutant strain, at 50.0 µM, active compounds read high. In short, it runs like this: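 Inhibition values come from growth of compound-treated mutant yeast normalised to vehicle-treated controls.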
Test [6] can be described thus: NCI Yeast Anticancer Drug Screen. Data for the mlh1 rad18 strain (AID 175). The note with it: S. cerevisiae mlh1 rad18 strain growth inhibition; at 50.0 µM; active compounds read high. The essentials:
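Cells of a genetically altered yeast strain, deficient in DNA damage repair, were treated with compound. Their growth was then compared with that of vehicle-treated cultures to give inhibition.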

Consider `CCOC(CNCCC(=O)OC)OCC`, for which the growth inhibition in test [1] is -31.9%; in test [2] it was -59.2%; in test [3] it was -23.4%; in test [4] it was -8%; in test [5], -5.35%; in test [6], -29.1%.
On to `COC(=O)C(CC(C)C)NC(=O)C(CCCN=C(N)N)NC(=O)OCc1ccccc1` (stereo not drawn) (Cbz-Arg-Leu-OMe; configuration not given here), for which the growth inhibition was -27.7% in test [1]; -17.6% in test [2]; -15.7% in test [3]; 4.15% in test [4]; -10.3% in test [5]; -12.8% in test [6].
In the case of `CC(NC(=O)CNC(=O)CNC(=O)OCc1ccccc1)C(=O)OCc1ccccc1` (stereo unspecified), the growth inhibition in test [1] is 4.35%; in test [2], 1.4%; in test [3] it was -3.65%; in test [4], -3.65%; in test [5], 1.45%; in test [6], 5.4%.
`N[C@@H]1c2c(Br)sc(Br)c2C(=O)[C@H]1Br`: the growth inhibition in test [1] was -5.35%; in test [2] it was -2.85%; in test [3], 5.6%; in test [4] it was 5.95%; in test [5], -7.05%; in test [6] it was -17.4%.
For the molecule `NC(N)=NS(=O)(=O)c1ccc(N=Cc2c3ccccc3nc3ccccc23)cc1`, the growth inhibition was 98.7% (active) in test [1]; 99.3% (active) in test [2]; 99.2% (active) in test [3]; 98.8% (active) in test [4]; 96% (active) in test [5]; 98.8% (active) in test [6].
With `CCOC(=O)CC(c1ccccc1)C(C#N)(c1ccccc1)N(C)C` (stereo unspecified), the growth inhibition in test [1] was 27.9%; in test [2] it was 19.5%; in test [3], 40.8%; in test [4] it was 18%; in test [5], 30.4%; in test [6], 33.5%.
Turning to `CC(=O)NC1C(OCc2ccccc2)OC(COC(=O)CCCCCCCCCCNc2ccc([N+](=O)[O-])c3[nH]c4ccccc4c(=O)c23)C(O)C1OC(C)C(=O)NC(C)C(=O)NC(CCC(N)=O)C(=O)OCc1ccccc1` (stereo unspecified), the growth inhibition in test [1] is 30.7%; in test [2], 9.8%; in test [3], -3.3%; in test [4], 14.4%; in test [5], 6.15%; in test [6], 12.9%.
On to `COc1cc2ccccc2oc1=O`, for which the growth inhibition in test [1] is 21.3%; in test [2] it was 8.85%; in test [3], 3.8%; in test [4] it was 15.2%; in test [5], 5.2%; in test [6], 21.6%.
In the case of `O=C(Cc1ccc([N+](=O)[O-])c([N+](=O)[O-])c1CC(=O)C(=O)Nc1cc(Cl)ccc1Cl)C(=O)Nc1cc(Cl)ccc1Cl`, the growth inhibition in test [1] was -16%; in test [2] it was -23.8%; in test [3] it was -14.8%; in test [4] it was 12.3%; in test [5], 25.1%; in test [6], -4.3%.
Take `O=C(c1ccccc1)C1C(C(=O)c2ccccc2)C1c1ccccc1` (stereo unspecified): the growth inhibition was -11.3% in test [1]; -4.45% in test [2]; 21.3% in test [3]; 3.4% in test [4]; 31.3% in test [5]; -16.1% in test [6].
Consider `C/C(C#CC1=CCCCC1)=N\Nc1ccc([N+](=O)[O-])cc1[N+](=O)[O-]`, for which the growth inhibition in test [1] was -3.45%; in test [2] it was -24.4%; in test [3], -8.1%; in test [4], -4.3%; in test [5], -7.75%; in test [6] it was 1.1%.
Regarding `C=CCNCc1cc(Cl)cc(Cl)c1O`, the growth inhibition is -8.35% in test [1]; -4.4% in test [2]; -19.1% in test [3]; -51.1% in test [4]; -10.2% in test [5]; 17.2% in test [6].
Regarding `C[N+](C)(C)C12CCCCCC1SC2` (stereo unspecified), the growth inhibition is 15.6% in test [1]; 6.7% in test [2]; 9.55% in test [3]; -26.6% in test [4]; -16.1% in test [5]; 5.1% in test [6].
Consider `CC1CCC(CCBr)CC1` (stereo unspecified), for which the growth inhibition in test [1] was 5.8%; in test [2], -9.9%; in test [3], 5.15%; in test [4], -3.15%; in test [5], 0.9%; in test [6], 2.25%.
For the molecule `CCOC1C(=O)C=COC1C(C)C` (stereo unspecified), the growth inhibition is -2.5% in test [1]; -4.65% in test [2]; -2.75% in test [3]; 1.7% in test [4]; -1.75% in test [5]; -12.2% in test [6].
Take `C=CCOC(=O)Nc1ccc(S(=O)(=O)N(CCC)CCC)cc1`: the growth inhibition was -13.3% in test [1]; -33% in test [2]; 32% in test [3]; -23.4% in test [4]; -14.7% in test [5]; -17.2% in test [6].
For `CCCCCOC(c1cc2c(cc1Br)OCO2)C(C)Br` (stereo unspecified), the growth inhibition was 8.9% in test [1]; 22.1% in test [2]; 10.8% in test [3]; 19.4% in test [4]; 22.8% in test [5]; 13.5% in test [6].
On to `C1CCC2(CC1)CCCN2`, for which the growth inhibition is 7.15% in test [1]; 3.35% in test [2]; 1.4% in test [3]; -3.5% in test [4]; -1.75% in test [5]; 6.35% in test [6].
For the molecule `O=c1[nH]c(C(Cl)(Cl)Cl)nc2ccc(Cl)cc12`, the growth inhibition was -0.3% in test [1]; 8.6% in test [2]; -1.95% in test [3]; 11.8% in test [4]; -10.1% in test [5]; -12.1% in test [6].
With `O=[N+]([O-])c1cc(Br)cc2c1nc(NCCO)c1ccccc12`, the growth inhibition is 90.8% (active) in test [1]; 79.5% (active) in test [2]; 96.8% (active) in test [3]; 88.2% (active) in test [4]; 86.8% (active) in test [5]; 97% (active) in test [6].
As for `Cc1cccc(NC(=S)NCCc2ccccn2)c1`, the growth inhibition in test [1] was -6.85%; in test [2], -7.35%; in test [3], 17.9%; in test [4] it was -10.8%; in test [5], 12.7%; in test [6] it was 5.5%.

The record behind these values is PubChem BioAssay (NCI).
